Source: PubChem BioAssay (several laboratories)
Only some compounds are listed: those with a hit (about 32% of all), similar ones and a draw of the others.
CYP2C9 act – increases human cytochrome P450 2C9 activity. AID 1024. recombinant CYP2C9, luciferin-H conversion, luminescence; active compounds read high; factor 1 = untreated enzyme, 0 = blocked. P11712. activation factor at 5 µM. 96,000 tested, 1.4% active;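 active means activation factor of 2 or more for CYP2C9 at a 5 µM dose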;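 further: 0 = sulfaphenazole-blocked wells and 1 = vehicle-only wells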
PostGolgi yeast – growth inhibition of a yeast mutant, post-Golgi transport screen; post-Golgi transport phenotypic cell assay; inhibition, % at 10 µM; 98,000 tested, 0.9% active; AID 739;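 further: yeast cells grown in 1536-well plates; yeast grown about 18 h at 30C before absorbance read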
PostGolgi ctrl – yeast control strain growth, post-Golgi counter-screen; efflux-deficient yeast background strain, growth absorbance A615, 16 h; inhibition, % at 10 µM; 98,000 tested, 5% active; AID 738
CYP2C19 act – increases human CYP2C19 enzyme activity; recombinant CYP2C19, luciferin-H EGE luminescence; active compounds read high; 0 = fully inhibited enzyme, 1 = untreated enzyme; activation factor at 5 µM; 96,000 tested, under 10 active; AID 1025;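 active means activation factor of at least 2 at 5 µM in the primary screen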;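 further: 0 = wells with 2.5 mM tranylcypromine and 1 = vehicle-only wells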
Target sequence (P33261 whole entry, looked up): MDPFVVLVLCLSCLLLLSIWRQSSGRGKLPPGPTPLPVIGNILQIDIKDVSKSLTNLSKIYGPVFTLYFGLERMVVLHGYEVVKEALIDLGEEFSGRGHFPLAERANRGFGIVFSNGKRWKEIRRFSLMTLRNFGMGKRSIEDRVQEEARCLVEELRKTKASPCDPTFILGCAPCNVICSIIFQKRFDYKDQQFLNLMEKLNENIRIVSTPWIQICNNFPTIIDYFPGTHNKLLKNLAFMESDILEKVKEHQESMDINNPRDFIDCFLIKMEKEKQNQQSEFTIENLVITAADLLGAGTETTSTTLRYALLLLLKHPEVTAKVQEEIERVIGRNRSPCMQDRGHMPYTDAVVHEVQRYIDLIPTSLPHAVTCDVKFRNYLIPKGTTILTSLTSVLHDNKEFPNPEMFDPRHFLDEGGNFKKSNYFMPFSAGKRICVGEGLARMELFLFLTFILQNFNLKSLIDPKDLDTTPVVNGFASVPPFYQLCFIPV
CYP2C19 inhib – human CYP2C19 inhibition; P33261; CYP2C19 Supersomes, luciferin-H EGE luminescence, 30 min; inhibition, % at 5 µM; 96,000 tested, 21% active;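 active means CYP2C19 inhibition above a set limit at 5 µM in the primary screen, cut at about 50% in these data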;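 further: plate controls were negative control wells for no effect and 2.5 mM tranylcypromine positive control for full effect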
CYP2C9 inh – inhibitors of human CYP2C9. CYP2C9 Supersomes, luciferin-H conversion, luminescence. P11712. 96,000 tested, 20% active. AID 777. inhibition, % at 5 µM;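 active means blocking of liver enzyme CYP2C9 beyond about 50% at 5 µM, limit read from the data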
The depositor's hits bear a star; · = not tested or not shown. Unless noted, no stated cut-off is given here; in the data, active means inhibition above about 30%; inactive means the rest.

SMILES	CYP2C9 act	PostGolgi yeast	PostGolgi ctrl	CYP2C19 act	CYP2C19 inhib	CYP2C9 inh
C=CCn1c(COc2ccccc2)nnc1SCC(=O)Nc1ccc2c(c1)OCCO2	0.8	-8.2	0.6	0.8	19.0	23.0
C=CCCC(=O)Nc1nc(C)c(-c2csc(Nc3cc(OC)ccc3OC)n2)s1	0.5	3.3	32.9*	0.9	9.0	51.6*
O=C(NC1CCN(C(=O)N2CCOCC2)CC1)c1ccccc1	1	1.7	33.6*	1	3.9	4.6
N#CC(c1nc2ccccc2nc1N1CCCCC1)S(=O)(=O)c1ccc(Cl)cc1 (configuration not stated)	0.8	·	·	0.9	6.9	19.6
CC1=CC(C)(C)N(C(=O)c2ccccc2)c2ccccc21	0.9	-9.0	13.8	0.7	28.5	14.3
CC(C)(C)c1ccc(S(=O)(=O)NCC(=O)N2CCN(C(=O)c3ccco3)CC2)cc1	0.6	8.9	5.4	0.7	29.2	43.2
O=C(CSc1ccc(Cl)cc1Cl)N1CCC(c2nc3ccccc3s2)CC1	0.4	-0.2	37.5*	0.5	54.9*	58.3*
CCN(CC)CCCN(C(=O)c1cccs1)c1nc(-c2ccc(OC)cc2)cs1	0.8	7.9	9.3	0.6	37.2	24.1
COc1ccc(OC)c(S(=O)(=O)NCc2ccccc2)c1	1.2	-1.6	2.9	0	95.9*	-16.4
O=C(Nc1cccc(Br)c1)c1ccc(CSc2ccccc2)cc1	1.1	18.9	-5.8	1.2	-21.3	-14.3
Cc1cccc(-c2nnc(SCc3ccccc3)o2)c1	1.1	-4.8	1.4	0.9	9.3	-9.6
CCCCN(C(=O)NC(=O)Nc1cc(C)ccc1C)S(C)(=O)=O	0.4	2.5	26.3	0.7	34.9	55.8*
Cn1c(=O)c2c(nc(NCCCN3CCOCC3)n2Cc2ccc(Cl)cc2)n(C)c1=O	0.8	·	·	0.8	19.2	16.2
C=CCCC(=O)Nc1nc(C)c(-c2csc(Nc3cccc(OC)c3)n2)s1	0.5	-0.8	0.0	0.9	12.8	48.8
COc1ccc(N=C2SC(C(=O)Nc3ccc4c(c3)OCO4)CC(=O)N2C)cc1 (configuration not stated)	0.3	1.5	18.8	0.5	49.3	72.8*
O=C(CNCc1ccco1)Nc1ccccc1-n1cccc1	·	5.0	1.7	·	·	·
N#C/C(C(N)=O)=C1/CCc2ccccc2N1	1.1	-4.9	2.7	1.1	-14.3	-11.1
CCOC(=O)c1nnc(-c2cccs2)nc1NC(C)C	1	14.1	9.2	1	-1.6	-1.4
COc1ccc(N=C2SC(C(=O)O)CC(=O)N2Cc2ccc(OC)c(OC)c2)cc1 (configuration not stated)	0.7	-1.2	5.3	0.8	16.2	33.0
CC1CCCCC1NC(=S)Nc1ccc(SC(F)F)cc1 (configuration not stated)	2.3*	5.6	16.5	0.4	61.0*	-125.3
O=C(NC1CCCC1)C(c1ccncc1)N(Cc1ccccc1)C(=O)Cc1cccs1 (configuration not stated)	0.6	-10.3	11.2	0.4	60.8*	39.4
Cc1ccc(C)c(N2CCN(C(=O)C3CCN(S(=O)(=O)c4cccc5nsnc45)CC3)CC2)c1	0.5	3.3	17.6	0.6	40.2	49.0
CC(=O)N1CN(Cc2ccccn2)Cc2c1sc1c2CCCC1	0.9	1.6	35.9*	0.7	26.9	14.4
Cc1ccc(S(=O)(=O)N(CCCN2CCCC2=O)Cc2cc3c(C)ccc(C)c3[nH]c2=O)cc1	0.4	-7.9	2.6	0.9	10.9	62.8*
COc1ccc(OC)c(NC(=O)CS(=O)(=O)Cc2nc(-c3ccccc3C)oc2C)c1	0.9	-0.7	22.7	1.1	-11.1	9.3
CCc1nc(C)cn1S(=O)(=O)c1cc(Br)c(C)cc1OC	0.4	11.6	-0.8	0.4	61.1*	57.9*
CCCCCC(=O)Nc1ccc(N2CCN(C(=O)CCC)CC2)cc1	0.8	7.0	3.6	1	4.4	15.0
CCS(=O)(=O)NCc1csc(-c2ccccc2)n1	1	10.6	0.3	0.3	69.7*	-0.3
C=CCn1c(COc2ccccc2)nnc1SCC(=O)Nc1ccc(S(N)(=O)=O)cc1	0.5	-2.0	-0.1	0.6	37.8	50.9*
COC(=O)c1[nH]c2ccc(C)cc2c1NC(=O)Nc1ccc(OC)cc1	0.9	-11.3	-0.3	0.5	54.3*	5.6
